Screening data deposited in PubChem BioAssay by National Center for Advancing Translational Sciences (NCATS).
RE007 growth inh – less growth of the S. pombe RE007 Vpr strain. hit rate 0.21% among 360,000. Potency, µM (titrated, usually from 92.2 µM), for the others: at the top dose activity change, negative = less growth, actives largely listed as inhibitors. AID 651644. S. pombe RE007 Vpr strain, BacTiter-Glo ATP luminescence, 24 h; active = well fitted falling curve with a large enough effect; inconclusive = small, poorly fitted or top-dose-only effect; inactive = no such curve, though single readings can be large or run the other way; note: potency is the fitted concentration of half-maximal effect; nearly all actives have a fitted effect of over 50% in size
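Fission yeast strain RE007, carrying one chromosomally integrated HIV-1 vpr copy, was seeded at OD 0.01 in PMG+AL medium with 23 nL pinned compound. After 24 h at 30 °C and 99% humidity, viability was read by BacTiter-Glo luminescence.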
HCMV antiviral – inhibitors of human cytomegalovirus. hit rate 4.5% among 410,000. HFF cells, HCMV-luciferase reporter, 72 h; stronger effect = lower value. activity change, negative = inhibition, % at 57.5 µM. AID 1259415; in the data active = activity change below about -60%; inconclusive = no clear call, values can overlap the other calls; inactive = above about -39%
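Cell-based, HFFs, 1000 cells/well, 16 h 37C; cpds in DMSO + HCMV-luc, MOI 1 PFU/cell; 72 h 37C; OneGlo luminescence after 5 min RT; norm. to buffer vs Salinomycin 10uM.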
FBPA Giardia inh – blocks Giardia fructose-bisphosphate aldolase activity; purified Giardia FBPA; hit rate 0.71% among 290,000; Potency, µM (series often up to 59.6 µM), inactives show at the top dose activity, negative = inhibition, usual class: inhibitors; A8B2U2; note: potency is the fitted concentration of half-maximal effect; nearly all actives have a fitted effect of over 55% in size
Target sequence (A8B2U2 whole entry, looked up): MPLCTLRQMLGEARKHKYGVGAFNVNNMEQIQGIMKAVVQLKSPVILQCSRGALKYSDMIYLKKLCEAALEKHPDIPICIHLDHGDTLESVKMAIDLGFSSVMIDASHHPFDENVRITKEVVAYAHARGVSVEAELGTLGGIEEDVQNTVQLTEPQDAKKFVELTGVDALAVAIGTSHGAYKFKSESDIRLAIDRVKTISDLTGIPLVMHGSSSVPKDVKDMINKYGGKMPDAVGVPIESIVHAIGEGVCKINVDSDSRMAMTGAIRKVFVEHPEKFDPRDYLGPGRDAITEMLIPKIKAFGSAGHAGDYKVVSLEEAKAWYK
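Giardia FBPA (40 nM reagent) was preincubated 10 min at RT with compound (up to 57.5 uM final), then substrate plus GAPDH/TPI/NAD/arsenate coupling system with diaphorase/resazurin was added; resorufin fluorescence (525/598 nm) was read after 20 min.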
FMDV antiviral – antivirals against foot and mouth disease virus; FMDV antiviral cell-based qHTS; Potency, µM (titrated, usually from 57.9 µM), without a hit: at the highest dose activity change, negative = inhibition, actives largely listed as inhibitors; hit rate 1.2% among 410,000; calls by dose curve; tested in HEK293T cells; note: read-out not given here; potency is the fitted concentration of half-maximal effect; nearly all actives have a fitted effect of over 45% in size
Tb PYK inh – T. brucei pyruvate kinase inhibition; hit rate 0.12% among 410,000; Potency, µM (highest dose often 76.8 µM), without a hit: top-dose activity, negative = inhibition, usual class: inhibitors; TbPYK enzyme, Kinase-Glo Plus ATP luminescence, 45 min; note: potency is the fitted concentration of half-maximal effect; nearly all actives have a fitted effect of over 50% in size
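In this concentration-response screen, enzyme-free wells defined baseline while DMSO plates tracked drift. Each reaction combined TbPYK, substrate, compound and 130 uM ADP for 45 min at room temperature. Kinase-Glo Plus luminescence gave the signal.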
Sm TGR block – inhibitors of Schistosoma mansoni thioredoxin glutathione reductase; Q962Y6; purified TGR, DTNB reduction, TNB absorbance 405 nm; Potency, µM (doses to about 114 µM), inactives show at the top dose activity change, negative = inhibition, usual class: inhibitors; hit rate 3% among 360,000; note: potency is the fitted concentration of half-maximal effect; nearly all actives have a fitted effect of over 60% in size
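Kinetic colorimetric format: TGR-catalysed, NADPH-driven DTNB reduction monitored via TNB absorbance. Enzyme dispensed at 20 nM; compound exposure 15 min at room temperature before reaction start.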
* hit, by the source's call; [ ] = another dose, or the depositor's remark. In the library only some 7.7% were active in any assay of this set; here they are far more common. Unless noted, calls come from the whole dose curve; as a rule, active = well fitted curve in the direction sought with a large enough effect; inconclusive = small, poorly fitted or top-dose-only effect, or another doubt; inactive = no such curve, though single readings can be large; an effect the other way counts as inactive or inconclusive. % is set by controls: 0 for no effect and ±100 for the full control effect.

For O=c1oc2ccccc2n1CSC1=NCCS1 the results were RE007 growth inh inconclusive, HCMV antiviral -61.6*, FBPA Giardia inh 0.9%, FMDV antiviral 0.0%, Tb PYK inh -0.7% and Sm TGR block -12.1%.
For CCCOc1ccc(-c2c(=O)n(OCc3ccc([N+](=O)[O-])cc3)c3ccccc3[n+]2[O-])cc1 the results were RE007 growth inh 18.9%, HCMV antiviral 23.2, FBPA Giardia inh 0.8%, FMDV antiviral -2.3%, Tb PYK inh 5.0% and Sm TGR block -2.3%.
`COc1ccccc1N(CC(=O)Nc1cc(C)on1)S(=O)(=O)c1ccc(Cl)cc1` gave RE007 growth inh -15.5%, HCMV antiviral -68.9*, FBPA Giardia inh -3.2%, FMDV antiviral -11.7%, Tb PYK inh -1.6% and Sm TGR block -8.6%.
O=C(c1ccoc1)N1CCOc2ccc(CN3CCC(Oc4cccnc4)CC3)cc2C1 was read as FMDV antiviral 1.1%.
For O=C(Oc1csc(=S)n1C(=O)c1ccccc1)c1ccccc1 the results were RE007 growth inh 135.9%, FBPA Giardia inh 8.0%, FMDV antiviral -5.1%, Tb PYK inh inconclusive and Sm TGR block -18.1%.
Screening CCOC(=O)/C=C/[C@H](CC(C)C)NC(=O)C(F)(F)F returned HCMV antiviral -18.7.
For CC(C)=CC(=O)OCC(=O)Nc1ccc(F)cc1Cl the results were RE007 growth inh -6.9%, HCMV antiviral -28.5, FBPA Giardia inh -0.1%, FMDV antiviral -4.0%, Tb PYK inh 2.6% and Sm TGR block 14.5%[11.4 µM].
Screening COc1cc(-c2cc(OC)c3c(C)oc(C)c3c(=O)c2)ccc1OC(=O)c1ccccc1Cl returned HCMV antiviral 362.4, FMDV antiviral inconclusive, Tb PYK inh -17.2% and Sm TGR block -16.9%.
Screening Cc1ccc(-n2cnc3c(sc4nc(N5CCOCC5)c5c(c43)CCCC5)c2=O)cc1 returned RE007 growth inh -13.6%, HCMV antiviral -35.1, FBPA Giardia inh 2.8%, FMDV antiviral inconclusive, Tb PYK inh -6.9% and Sm TGR block 1.5%.
`O=C1CC(N2CCN(Cc3ccccc3)CC2)C(=O)N1c1ccc2c(c1)OCCO2` (stereo not given) gave RE007 growth inh 6.4%, HCMV antiviral 25.9, FBPA Giardia inh -6.4%, FMDV antiviral -15.5%, Tb PYK inh 3.1% and Sm TGR block 56.2µM*.
Screening Cc1nc(CC(=O)N2CCC(n3c(C4CCC4)nc4cccnc43)CC2)cs1 returned FMDV antiviral -17.8%.
Screening CCOc1ccc(CCNC(=O)CS(=O)Cc2nc(-c3ccc(OC)c(OC)c3)oc2C)cc1OCC (stereo not given) returned RE007 growth inh -23.7%, HCMV antiviral -3.7, FMDV antiviral -2.0%, Tb PYK inh -8.7% and Sm TGR block 50.1µM*.
For CCc1nc(SCC(=O)c2ccccc2)c2ccccc2n1 the results were RE007 growth inh -13.0%, HCMV antiviral -35.1, FBPA Giardia inh -20.1%, FMDV antiviral -5.5%, Tb PYK inh -6.2% and Sm TGR block 44.7µM*.
COc1cccc(NC(=O)NC2CCCc3ccccc32)c1 (stereo not given) was read as RE007 growth inh 10.7%, HCMV antiviral -66.8*, FBPA Giardia inh -5.7%, FMDV antiviral 5.8%, Tb PYK inh 2.5% and Sm TGR block 9.0%.
Screening O=C(CSc1ccc2nnc(-c3cccnc3)n2n1)NCc1ccco1 returned RE007 growth inh -4.2%, HCMV antiviral 47.3, FBPA Giardia inh -13.0%, FMDV antiviral -24.6%, Tb PYK inh -8.6% and Sm TGR block 31.6µM*.
`COc1ccc(COC(=O)N/N=C2/C[C@@H](O)[C@@H](O)[C@@H]3[C@@H]4C(=O)N(C(C)(C)C)C(=O)[C@H]4CC[C@@H]23)cc1` gave FBPA Giardia inh 4.0%[12.9 µM].
`O=C(c1ccccc1C(F)(F)F)N1CCOc2c(cc(-c3nc4ccccc4s3)cc2OC2CCOC2)C1` (stereo not given) gave FMDV antiviral -0.3%.
Screening Cc1ccccc1OCC(=O)Nc1nnc(COc2ccccc2)s1 returned RE007 growth inh -4.1%, HCMV antiviral -78.9*, FMDV antiviral -4.3% and Tb PYK inh -8.4%.
CCCOc1ccc2cc(-c3ccccn3)c(=O)oc2c1 was read as RE007 growth inh inconclusive, HCMV antiviral -77.2*, FBPA Giardia inh -7.8%, FMDV antiviral 10µM*, Tb PYK inh inconclusive and Sm TGR block 4.7%.
`CN(C)CC(C)(O)c1ccc2c(c1)CN(Cc1cn(C)c3ccccc13)CCO2` (stereo not given) gave FMDV antiviral -11.5%.
COc1ccc(Nc2ncnc3ccc(C)cc23)cc1 was read as RE007 growth inh -23.5%, HCMV antiviral -72.3*, FBPA Giardia inh 6.0%, FMDV antiviral 14.5%, Tb PYK inh 0.4% and Sm TGR block -10.8%.
Screening CC(C)CC(C(=O)NCC1CCN(Cc2ccc(F)cc2)CC1)N1Cc2ccccc2C1=O (stereo not given) returned HCMV antiviral -30.2, FMDV antiviral -13.1%, Tb PYK inh 6.5% and Sm TGR block 0.3%.
`CN(C)c1cccc(C(=O)Nc2ccc(-c3nc4ccccc4s3)cc2)c1` gave HCMV antiviral 43.0, FMDV antiviral inconclusive, Tb PYK inh -1.3% and Sm TGR block -2.8%.
`COc1cccc(-c2nnc(SCC(=O)Nc3ccc4c(c3)OCCO4)n2Cc2ccco2)c1` gave RE007 growth inh -7.3%, HCMV antiviral -30.8, FBPA Giardia inh 21.6%, FMDV antiviral -14.4%, Tb PYK inh -17.6% and Sm TGR block -24.8%.
Screening CCc1c(C(=O)NC2CCCc3ccccc32)[nH]c(C)c1C(C)=O (stereo not given) returned RE007 growth inh -7.4%, HCMV antiviral -83.4*, FBPA Giardia inh 0.8%, FMDV antiviral 21.6%, Tb PYK inh 8.0% and Sm TGR block -13.4%.
`Cc1c(C(=O)N(C)Cc2cccc(F)c2)oc2c(Cl)cccc12` gave RE007 growth inh -17.3%, HCMV antiviral -29.3, FBPA Giardia inh 6.5%, FMDV antiviral 7.08µM*, Tb PYK inh 2.6% and Sm TGR block 1.5%.
Screening CCc1ccccc1NC(=S)NN returned HCMV antiviral -0.5, FBPA Giardia inh 15.8µM* and Sm TGR block 3.1%.
